About 83,000 compounds went through this panel and 20% of them were active in at least one assay; those are over-represented in the sample as a whole.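 Note: values are percent growth. 100 is the growth of untreated cells, values between 100 and 0 indicate rising inhibition; between -100 and 0 indicates cell death.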 A number with no mark means an inactive call. Calls of active or inactive are those of the source. The calls were made as follows: active = growth percent below 10; inactive = the rest.
Experiments:
Experiment in all cases: NCI-60 one-dose screen, 48 h (100 = growth as untreated, 0 = no growth, -100 = all killed)
Details in all cases: 10 µM unless noted
NCI-H23 lung = test system: NCI-H23 lung
NCI-H226 lung = test system: NCI-H226 lung
NCI-H322M lung = test system: NCI-H322M lung
HOP-62 NSCLC = test system: HOP-62 NSCLC
NCI-H460 lung = test system: NCI-H460 lung
HOP-92 NSCLC = test system: HOP-92 NSCLC
NCI-H522 lung = test system: NCI-H522 lung
A549/ATCC NSCLC = test system: A549/ATCC NSCLC
786-0 renal = test system: 786-0 renal
COLO 205 colon = test system: COLO 205 colon
DU-145 prostate = test system: DU-145 prostate
MALME-3M melanoma = test system: MALME-3M melanoma
MDA-MB-231 breast = test system: MDA-MB-231 breast
RXF 393 renal = test system: RXF 393 renal
SF-268 CNS = test system: SF-268 CNS
SF-295 CNS = test system: SF-295 CNS
SF-539 CNS = test system: SF-539 CNS
UACC-257 melanoma = test system: UACC-257 melanoma
M14 melanoma = test system: M14 melanoma

Structure (SMILES)	growth (NCI-H23 lung) [%]	growth (NCI-H226 lung) [%]	growth (NCI-H322M lung) [%]	growth (HOP-62 NSCLC) [%]	growth (NCI-H460 lung) [%]	growth (HOP-92 NSCLC)	growth (NCI-H522 lung) [%]	growth (A549/ATCC NSCLC) [%]	growth (786-0 renal) [%]	growth (COLO 205 colon) [%]	growth (DU-145 prostate) [%]	growth (MALME-3M melanoma) [%]	growth (MDA-MB-231 breast) [%]	growth (RXF 393 renal)	growth (SF-268 CNS) [%]	growth (SF-295 CNS) [%]	growth (SF-539 CNS) [%]	growth (UACC-257 melanoma) [%]	growth (M14 melanoma) [%]
Cn1c(-c2c(N)n(CCCN3CCOCC3)c3nc(C#N)c(C#N)nc23)nc2ccccc21	93.2	89.7	78.1	76.4	106	-6.11% (active)	77.4	86.8	23.3	70	75.3	48.4	43.4	51.2%	76.2	110	19.3	67.8	74.2
Cc1ccc(NS(=O)(=O)c2ccc(-c3cnc(C4CC4)o3)cc2)cc1C(F)(F)F	72.8	77.9	88.7	60.7	55.8	83.3%	39.9	55.2	85.5	67.5	87.1	65.8	78.8	69.4%	77.5	43.6	65.5	73.7	48.6
Oc1ccc(OCCOc2ccc(O)cc2)cc1	57.2	92	82.1	87.6	48.5	94.2%	30.9	35	28.3	108	61.4	62	50.3	71.7%	61	32.7	28	83.8	15.8
N#CC1=C(N)Oc2c(cnn2-c2ccc([N+](=O)[O-])cc2[N+](=O)[O-])C1c1ccccc1 (configuration not stated)	104	97	97.7	98.3	103	75.6%	95.3	103	114	111	114	99.8	105	110%	102	93.3	98.2	94.1	95.3
CN1C(N2CCN(S(=O)(=O)c3ccccc3)CC2)=NS(=O)(=O)c2ccccc21	98.2	112	82.6	89	103	86.8%	80.2	69.7	99.5	109	139	103	104	-6.07% (active)	101	39.9	111	61.5	99.8
Cc1nnc2c(Cc3ccccc3)nc3ccccc3n12	91.3	84.9	100	108	100	82.4%	107	97.9	98.6	113	97.7	109	96.1	95.4%	89.9	99.7	95.8	104	99
COC(=O)C(CC=O)C(=O)C(=O)Nc1cccc(C(F)(F)F)c1 (configuration not stated)	101	98.7	97.3	82.2	98.6	95.1%	87.2	78.1	107	110	110	113	90.2	103%	95	110	99.9	66.5	106
NS(=O)(=O)c1ccc(CCn2c(SCC(=O)c3ccc(Cl)cc3)nc3ccccc3c2=O)cc1	95.2	104	96.3	96.1	105	109%	96.7	103	92.4	113	102	96.4	95.5	111%	100	103	94.2	111	104
